Data as given in PubChem BioAssay AID1159580 (chemical genetic matrix, 2015).
Several values for one entry are separate records, joined by “and”; a condition that tells them apart may be missing. Equal entries are not always repeated. The campaign covered roughly 5,500 compounds. About 2,000 (36%) were called active. Inconclusive results (about 18%) are left out. Cut-off read from the data, not from the text of the source: active = normalized growth mostly below about 0.91 (no sharp cut-off); inconclusive = no clear call, values can overlap the other calls; inactive = mostly above about 0.92. The list shows a part of the results.

Assay: chemical genetic growth profiling, strain panel (AID 1159580);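 note: tested at 20 µM; growth read once vehicle control cultures reached saturation at 30 °C; 1 = growth at the plate median or of vehicle wells; lower values mean less growth of the strain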
Conditions: S. cerevisiae deletion strains, growth OD

Measured: normalized growth

COC(C)(C)CCC[C@H](C)C/C=C/C(C)=C/C(=O)OC(C)C
inactive: locus YAL013W, strain DEP1, active compounds read low 0.998 | locus YAL021C, strain ccr4, active compounds read low 1.03 | locus YAL026C, strain drs2, active compounds read low 1.01 | locus YAL030W, strain snc1, active compounds read low 1.03 | locus YBL061C, strain skt5, active compounds read low 1.02 | locus YBR009C, strain hhf1, active compounds read low 1.01 | locus YBR021W, strain FUR4, active compounds read low 0.985 | locus YBR023C, strain chs3, active compounds read low 1.02 | locus YBR171W, strain sec66, active compounds read low 1.02 | locus YBR229C, strain ROT2, active compounds read low 1 | locus YBR231C, strain swc5, active compounds read low 1 | locus YBR279W, strain paf1, active compounds read low 1 | locus YCL011C, strain gbp2, active compounds read low 1.02 | locus YCL016C, strain dcc1, active compounds read low 1.01 | locus YCL029C, strain bik1, active compounds read low 1.05 | locus YCL061C, strain MRC1, active compounds read low 1.02 | locus YCL069W, strain vba3, active compounds read low 1.03 | locus YCR088W, strain abp1, active compounds read low 1.02 | locus YDL005C, strain med2, active compounds read low 1 | locus YDL035C, strain GPR1, active compounds read low 1 | locus YDL040C, strain nat1, active compounds read low 1 | locus YDL074C, strain BRE1, active compounds read low 0.998 | locus YDL101C, strain DUN1, active compounds read low 1.01 | locus YDL134C, strain PPH21, active compounds read low 1.01 | locus YDL185W, strain tfp1, active compounds read low 1.01 | locus YDL192W, strain arf1, active compounds read low 1.03 | locus YDR001C, strain nth1, active compounds read low 1.02 | locus YDR069C, strain doa4, active compounds read low 1.01 | locus YDR101C, strain arx1, active compounds read low 1.02 | locus YDR137W, strain rgp1, active compounds read low 1.09 | locus YDR150W, strain NUM1, active compounds read low 0.994 | locus YDR159W, strain sac3, active compounds read low 1.03 | locus YDR162C, strain NBP2, active compounds read low 1 | locus YDR195W, strain ref2 0.99 | locus YDR297W, strain sur2, active compounds read low 1.02 | locus YDR318W, strain mcm21, active compounds read low 1.03 | locus YDR334W, strain swr1, active compounds read low 1.02 | locus YDR335W, strain msn5, active compounds read low 1.03 | locus YDR388W, active compounds read low 1.02 | locus YDR392W, strain spt3, active compounds read low 1.05 | locus YDR502C, strain sam2, active compounds read low 1.03 | locus YEL003W, strain gim4, active compounds read low 1.01 | locus YEL037C, strain rad23, active compounds read low 1.01 | locus YEL061C, strain CIN8 (second series), active compounds read low 1.02 | locus YEL061C, strain CIN8, active compounds read low 0.999 | locus YER015W, strain faa2, active compounds read low 1.01 | locus YER016W, strain bim1, active compounds read low 1.02 | locus YER110C, active compounds read low 1.03 | locus YER111C, strain swi4, active compounds read low 1.01 | locus YER155C, strain BEM2 (second series), active compounds read low 1.01 | locus YER155C, strain BEM2, active compounds read low 0.99 | locus YER167W, strain BCK2, active compounds read low 1.01 | locus YFR010W, strain ubp6, active compounds read low 1 | locus YGL078C, strain dbp3, active compounds read low 1.02 | locus YGL086W, strain mad1, active compounds read low 1 | locus YGL167C, strain pmr1, active compounds read low 1.02 | locus YGL173C, strain kem1, active compounds read low 1.02 | locus YGL227W, strain vid30, active compounds read low 1.05 | locus YGL240W, strain doc1, active compounds read low 1.03 | locus YGL248W, strain PDE1, active compounds read low 1.01 | locus YGL253W, strain hxk2, active compounds read low 1 | locus YGR078C, strain PAC10, active compounds read low 1.01 | locus YGR135W, strain pre9, active compounds read low 1.04 | locus YGR229C, strain SMI1, active compounds read low 1.03 | locus YGR252W, strain gcn5, active compounds read low 1.06 | locus YHR013C, strain ard1, active compounds read low 1.03 | locus YHR027C, strain rpn1, active compounds read low 1 | locus YHR030C, strain SLT2, active compounds read low 1 and 0.961 | locus YHR079C, strain IRE1 (second series), active compounds read low 1.01 | locus YHR079C, strain IRE1, active compounds read low 0.942 | locus YHR094C, strain hxt1, active compounds read low 1.01 | locus YHR129C, strain ARP1, active compounds read low 0.998 | locus YHR142W, strain chs7, active compounds read low 0.979 | locus YHR200W, strain rpn10, active compounds read low 1.02 | locus YIL066C, strain RNR3, active compounds read low 1.01 | locus YIL073C, strain SPO22, active compounds read low 1.08 | locus YIL125W, strain kgd1, active compounds read low 1.01 | locus YIR030C, strain dcg1, active compounds read low 1.03 | locus YJL092W, strain hpr5, active compounds read low 1.03 | locus YJL095W, strain BCK1 (second series), active compounds read low 1.02 | locus YJL095W, strain BCK1, active compounds read low 1.03 and 0.955 | locus YJL115W, strain asf1, active compounds read low 1.02 | locus YJL129C, strain trk1, active compounds read low 0.942 | locus YJL134W, strain LCB3, active compounds read low 1 | locus YJL154C, strain vps35, active compounds read low 1.01 | locus YJL164C, strain tpk1, active compounds read low 1 | locus YJL166W, strain qcr8, active compounds read low 1.02 | locus YJL168C, strain set2, active compounds read low 1.02 | locus YJL187C, strain SWE1 (second series), active compounds read low 1.02 | locus YJR043C, strain POL32, active compounds read low 1.01 | locus YJR066W, strain TOR1, active compounds read low 0.892
